Experimental findings from PubChem BioAssay (NCATS) are described below.

Inconclusive results are not listed. The source made the active and inactive calls. Calls come from the whole dose curve; as a rule, active = well fitted inhibition curve with a large enough effect; inconclusive = small, poorly fitted or top-dose-only effect; inactive = flat fitted curve, though single readings scatter.
% is set by controls: 0 for no effect and ±100 for the full control effect; potency is the fitted concentration of half-maximal effect.

For the test, the system named is astro (control astrocytes). Description: Drug repurposing screens with cells derived from glioblastoma tumor samples (AID 1345199). Note: nearly all actives have a fitted effect of over 40% in size. Particulars: viability, ATP luminescence, 48 h; series mostly up to 45.9 µM; activity, negative = cell killing: at the top concentration. Put shortly:
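Four patient lines of CD133+ GBM neurospheres were screened at several concentrations; hits were retested in those lines plus three slower-growing GBM lines, using 48-hour treatment and ATP-based viability.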
Regarding `CC1=C(C(=O)O)N2C(=O)[C@@H](NC(=O)[C@H](N)C3=CCC=CC3)[C@H]2SC1`, the “activity, negative = cell killing” value is -23.1% (inactive).

`CCC(C)(Oc1ccc(C2(c3ccc(OC(C)(CC)C(=O)O)cc3)CCCCC2)cc1)C(=O)O` (stereo not given): the “activity, negative = cell killing” value is -16.5% (inactive).

On to `COc1ccc2cc([C@H](C)C(=O)O)ccc2c1`, for which the “activity, negative = cell killing” value is -14.2% [at 21.2 µM] (inactive).

Take `CCC[C@@H]1C[C@@H](C(=O)N[C@@H]([C@H]2O[C@H](SC)[C@H](O)[C@@H](O)[C@H]2O)[C@@H](C)O)N(C)C1`: the “activity, negative = cell killing” value is -7.77% (inactive).

For `O=C1CCc2ccc(OCCCCN3CCN(c4cccc(Cl)c4Cl)CC3)cc2N1`, the Potency is 31.6 µM (active).

Regarding `NNc1nncc2ccccc12`, the “activity, negative = cell killing” value is -21.3% [at 21.2 µM] (inactive).

In the case of `Cc1cccc(CN2CCN(C(c3ccccc3)c3ccc(Cl)cc3)CC2)c1` (stereo not given), the “activity, negative = cell killing” value is 2.97% [at 21.2 µM] (inactive).

`CC(=O)NC[C@H]1CN(c2ccc(N3CCOCC3)c(F)c2)C(=O)O1`: the “activity, negative = cell killing” value is 2.61% (inactive).

In the case of `CN(c1nccc(=O)[nH]1)C1CCN(c2nc3ccccc3n2Cc2ccc(F)cc2)CC1`, the “activity, negative = cell killing” value is -12% (inactive).

`O=C1c2ccccc2-c2n[nH]c3cccc1c23`: the Potency was 10 µM (active).

As for `Cc1nccn1CC1CCc2c(c3ccccc3n2C)C1=O` (stereo not given), the Potency entry was “inactive”.

As for `Nc1ncn([C@H]2C[C@H](O)[C@@H](CO)O2)c(=O)n1`, the “activity, negative = cell killing” value is -5.69% (inactive).

For the compound `Cc1ncc([N+](=O)[O-])n1CC(C)O` (stereo not given), the “activity, negative = cell killing” value was 2.02% (inactive).

As for `CN1C(C(=O)Nc2ccccn2)=C(O)c2sccc2S1(=O)=O`, the “activity, negative = cell killing” value was -16.7% [at 21.2 µM] (inactive).

Consider `COc1cc2nc(N3CCN(C(=O)C4CCCO4)CC3)nc(N)c2cc1OC` (stereo not given), for which the “activity, negative = cell killing” value was -16.7% (inactive).

Consider `O=C(NCCO[N+](=O)[O-])c1cccnc1`, for which the “activity, negative = cell killing” value was -6.25% (inactive).

With `CC(C)c1ccc2oc3nc(N)c(C(=O)O)cc3c(=O)c2c1`, the Potency was 1.78 µM (active).

In the case of `O=C(O)c1cc(=O)c2c(OCC(O)COc3cccc4oc(C(=O)O)cc(=O)c34)cccc2o1`, the “activity, negative = cell killing” value is -6.49% (inactive).

`c1cnc2cc3c(cc2n1)C1CNCC3C1`: the “activity, negative = cell killing” value was -14% [at 108 µM] (inactive).

As to `O=C(NOCC1CC1)c1ccc(F)c(F)c1Nc1ccc(I)cc1Cl`, the Potency was 2.51 µM (active).

As to `O=P(O)(O)C(O)(Cn1ccnc1)P(=O)(O)O`, the “activity, negative = cell killing” value is -13.1% (inactive).

With `CCC1=C(C)CN(C(=O)NCCc2ccc(S(=O)(=O)NC(=O)NC3CCC(C)CC3)cc2)C1=O` (stereo not given), the “activity, negative = cell killing” value is -20.4% (inactive).

With `C[Se]CCC(N)C(=O)O` (stereo not given), the “activity, negative = cell killing” value was -17.7% (inactive).

`Cc1cc2c(s1)Nc1ccccc1N=C2N1CCN(C)CC1`: the “activity, negative = cell killing” value is -23.6% (inactive).

As to `COc1c(O)cc2c(c1O)[C@@H]1O[C@H](CO)[C@@H](O)[C@H](O)[C@H]1OC2=O`, the “activity, negative = cell killing” value is -10.5% [at 21.2 µM] (inactive).

Regarding `COCCCOc1ccnc(CS(=O)c2nc3ccccc3[nH]2)c1C` (stereo not given), the Potency is 22.4 µM (active).

`Nc1ccn([C@@H]2O[C@H](CO)[C@@H](O)C2O)c(=O)n1` (stereo not given in full): the “activity, negative = cell killing” value was -24% (inactive).

Take `COC(=O)N[C@H](C(=O)N[C@@H](Cc1ccccc1)[C@@H](O)CN(Cc1ccc(-c2ccccn2)cc1)NC(=O)[C@@H](NC(=O)OC)C(C)(C)C)C(C)(C)C`: the “activity, negative = cell killing” value was -12.3% (inactive).

Regarding `CCCCN(CCCC)CCC(O)c1cc2c(Cl)cc(Cl)cc2c2cc(C(F)(F)F)ccc12` (stereo not given), the “activity, negative = cell killing” value was -28.5% [at 21.2 µM] (inactive).

As to `Cc1c(OCC(F)(F)F)ccnc1CS(=O)c1nc2ccccc2[nH]1` (stereo not given), the “activity, negative = cell killing” value was -8.87% (inactive).

For the compound `O=c1oc2cc(O)ccc2s1`, the “activity, negative = cell killing” value is -11.7% (inactive).

For the compound `CNC[C@@H](O)[C@@H](O)[C@H](O)[C@H](O)CO`, the “activity, negative = cell killing” value is -7.44% (inactive).

With `CCCCC(CC)COC(=O)C(C#N)=C(c1ccccc1)c1ccccc1` (stereo not given), the “activity, negative = cell killing” value was -14.5% (inactive).

In the case of `CN(C)CCc1c[nH]c2ccc(Cn3cncn3)cc12`, the “activity, negative = cell killing” value was -6.48% (inactive).

Take `COC(=O)C1=C(C)NC(C)=C(C(=O)OC(C)C)C1c1cccc2nonc12` (stereo not given): the “activity, negative = cell killing” value is -12.4% [at 21.2 µM] (inactive).
